Here are results for 30 compounds from PubChem BioAssay (EPA / NIEHS).

Activity calls are given as the source filed them. Rule for the calls: active = hit-call score of the fitted dose curve at least 0.9, where 1 is the maximum; inactive = score below 0.9.

A short description of the first experiment: CCTE_Mundy_HCI_Cortical_Synap_Neur_Matur_SynapseCount: CCTE's Synaptogenesis and Neurite Maturation Assay in rat cortical cells for Synapse Count, Mundy Lab (AID 2284218).
Conditions: not given
In outline:
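Synapse count per neuron is measured in rat cortical neurons exposed to chemicals between DIV 7 and DIV 12, with glial growth arrested by AraC at DIV 5. Synaptophysin and MAP2 staining is imaged automatically; activity is fitted relative to DMSO.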
Consider `CC1(C)S[C@@H]2[C@H](NC(=O)COc3ccccc3)C(=O)N2[C@H]1C(=O)O`, for which the compound was classed as inactive.
In the case of `Nc1ncn([C@@H]2O[C@H](CO)[C@@H](O)[C@H]2O)c(=O)n1`, the compound was called inactive.
On the same count and under the same terms, with `N[C@H]1C(O)O[C@H](CO)[C@H](O)[C@@H]1O` (stereo partly specified) the entry was “inactive”.

Another experiment in a line: CCTE_Mundy_HCI_Cortical_Synap_Neur_Matur_NeuriteCount: CCTE's Synaptogenesis and Neurite Maturation Assay in rat cortical cells for Neurite Count, Mundy Lab (AID 2284222).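 Note: exposure from day 7 to day 12 in vitro with readout at day 12.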
Conditions: not given
In outline:
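In this multiplexed morphology readout, rat primary cortical neurons are fixed at DIV 12 following dosing at DIV 7 and stained for MAP2, synaptophysin and nuclei. High-content image analysis yields neurite count.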
`CC1(C)S[C@@H]2[C@H](NC(=O)COc3ccccc3)C(=O)N2[C@H]1C(=O)O`: the call was inactive.
With `Nc1ncn([C@@H]2O[C@H](CO)[C@@H](O)[C@H]2O)c(=O)n1`, the result was inactive.
Still for that read-out and setting: with `N[C@H]1C(O)O[C@H](CO)[C@H](O)[C@@H]1O` (stereo partly specified) the entry was “inactive”.

Another experiment is described as follows: CCTE_Mundy_HCI_Cortical_Synap_Neur_Matur_CellBodySpotCount: CCTE's Synaptogenesis and Neurite Maturation Assay in rat cortical cells for Cell Body Spot Count, Mundy Lab (AID 2284223).
Conditions: not given
In outline:
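Synapse number at neuronal cell bodies was quantified as synaptophysin puncta per neuron in rat cortical cultures exposed from DIV 7 to DIV 12. Values were normalised to DMSO.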
`CC1(C)S[C@@H]2[C@H](NC(=O)COc3ccccc3)C(=O)N2[C@H]1C(=O)O`: the outcome was inactive.
The same measure, in the same setting: with `Nc1ncn([C@@H]2O[C@H](CO)[C@@H](O)[C@H]2O)c(=O)n1` the entry was “inactive”; with `N[C@H]1C(O)O[C@H](CO)[C@H](O)[C@@H]1O` (stereo partly specified), “inactive”.

A further experiment in a line: BSK_BT_PBMCCytotoxicity: PBMC Cytotoxicity Assessment in the BioMAP Diversity Plus: BT Assay (AID 2284225).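 Note: PBMC viability measured by Alamar Blue dye reduction fluorescence.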 Particulars: primary human B cells with PBMC. In outline: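 75,000 cells/well; cpd 1 h → SEB + TSST-1 (20 ng/mL final each) → 90 h → Alamar Blue 6 h → fluor. 546/580 nm. DMSO = neg. control/baseline.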
What is called AC50 is the concentration at which the activity in the assay is half-maximal. As to `CCCCCCCCCCCCCCCC[N+](C)(C)CC`, the AC50 is 6.46 µM (active).
Still for that read-out and setting: with `C#CC1(O)CC[C@H]2[C@@H]3CCC4=CCCC[C@@H]4[C@H]3CC[C@@]21C` (stereo partly specified) the figure was 34.3 µM (active).
Take `C/C=C\C/C=C/CCCCCCCCOC(C)=O`: the concentration at half-maximal activity (AC50) was 20 µM (active).
As for `O=c1c2ccccc2oc2ccccc12`, the result was inactive.
Same read-out and setting: with `CC(C)C(=O)C(C)C` the entry was “inactive”.
Turning to `C=CCOc1c(Br)cc(Br)cc1Br`, the outcome was inactive.
Consider `O=C(Cl)c1cc(C(=O)Cl)cc(C(=O)Cl)c1`, for which the AC50 is 28 µM (active).
Take `O=C(Nc1ccccc1SSc1ccccc1NC(=O)c1ccccc1)c1ccccc1`: the half-maximal activity concentration (AC50) was 6.24 µM (active).
In the case of `CC(C)(c1cc(Br)c(OCCO)c(Br)c1)c1cc(Br)c(OCCO)c(Br)c1`, the result was inactive.
On the same count and under the same terms, with `O=Nc1ccc(O)cc1` the entry was “inactive”; with `c1ccc2c(c1)ccc1ncccc12`, “inactive”; with `CCCCCCCCc1ccc(Nc2ccc(CCCCCCCC)cc2)cc1`, “inactive”.
The same measure, in the same setting: with `c1ccc2c(c1)ccc1cc3c(ccc4ccccc43)cc12` the entry was “inactive”; with `N#[N+]c1ccc2c(S(=O)(=O)[O-])cccc2c1O`, “inactive”.
With `S=C(NC1CCCCC1)NC1CCCCC1`, the result was inactive.
The same measure, in the same setting: with `C=CCOCC(O)CCl` (stereo unspecified) the entry was “inactive”.
`CCCCC/C=C\C/C=C\CCCCCCCC(=O)OC`: the AC50 is 24.3 µM (active).
For the compound `CCOc1nc(F)cc2nc(S(=O)(=O)Nc3c(Cl)cccc3C(=O)OC)nn12`, the outcome was inactive.
For `CCCCC(CC)COC(=O)c1ccccc1O` (stereo unspecified), the outcome was inactive.
Still for that read-out and setting: with `CC1OC1C1CCC2(C)OC2C1` (stereo unspecified) the entry was “inactive”; with `c1ccc(-c2ccccn2)nc1`, “inactive”.
The same measure, in the same setting: with `CCO[Si](CCCN=C=O)(OCC)OCC` the entry was “inactive”.
The same measure, in the same setting: with `CCCCNc1ccc(NCCCC)c2c1C(=O)c1ccccc1C2=O` the entry was “inactive”.
Regarding `COCc1c(C(C)C)nc(C(C)C)c(/C=C/[C@@H](O)C[C@@H](O)CC(=O)O)c1-c1ccc(F)cc1`, the result was inactive.
Turning to `C=CC=CC=CCCCCC`, the outcome was inactive.
As to `C=CC(=O)OCC(Br)CBr` (stereo unspecified), the AC50 was 20.5 µM (active).
On to `COc1ccc2nc(N)sc2c1`, for which the outcome was inactive.
